In the supplement of paper PMC10849652:
Of roughly 7,900 targets only a part is listed; those with a hit were picked by preference. About 0.6% of all pairs of compound and target were hits.

Compound: c1cn2cc(-c3ccc4cn[nH]c4c3)nc(Nc3ccc(N4CCOCC4)cc3)c2n1 [entospletinib]
Assay: log2 fold change, soluble protein after heating vs DMSO (PISA); higher = thermal stabilisation; K562 cells, 10 uM, 30 min; active = over 0.2 and 3.5 SD of the protein, either way, in both replicates (recomputed)
Summary of the method: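 K562 cells (2×10^6 cells/mL) were treated with 10 μM compound for 30 min, and aliquots were heated for 3 min over 48°C-58°C. Pooled aliquots were extracted in PBS with 0.5% NP-40 at 4°C, and the supernatant after 21,000xg for 90 min was measured by TMTpro 16plex LC-MS/MS with channel sums equalised. Reported thermal stability, relative to control samples and from duplicates, is a log2 fold change.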

UniProt Q12906, sequence (Q12906 whole entry, looked up): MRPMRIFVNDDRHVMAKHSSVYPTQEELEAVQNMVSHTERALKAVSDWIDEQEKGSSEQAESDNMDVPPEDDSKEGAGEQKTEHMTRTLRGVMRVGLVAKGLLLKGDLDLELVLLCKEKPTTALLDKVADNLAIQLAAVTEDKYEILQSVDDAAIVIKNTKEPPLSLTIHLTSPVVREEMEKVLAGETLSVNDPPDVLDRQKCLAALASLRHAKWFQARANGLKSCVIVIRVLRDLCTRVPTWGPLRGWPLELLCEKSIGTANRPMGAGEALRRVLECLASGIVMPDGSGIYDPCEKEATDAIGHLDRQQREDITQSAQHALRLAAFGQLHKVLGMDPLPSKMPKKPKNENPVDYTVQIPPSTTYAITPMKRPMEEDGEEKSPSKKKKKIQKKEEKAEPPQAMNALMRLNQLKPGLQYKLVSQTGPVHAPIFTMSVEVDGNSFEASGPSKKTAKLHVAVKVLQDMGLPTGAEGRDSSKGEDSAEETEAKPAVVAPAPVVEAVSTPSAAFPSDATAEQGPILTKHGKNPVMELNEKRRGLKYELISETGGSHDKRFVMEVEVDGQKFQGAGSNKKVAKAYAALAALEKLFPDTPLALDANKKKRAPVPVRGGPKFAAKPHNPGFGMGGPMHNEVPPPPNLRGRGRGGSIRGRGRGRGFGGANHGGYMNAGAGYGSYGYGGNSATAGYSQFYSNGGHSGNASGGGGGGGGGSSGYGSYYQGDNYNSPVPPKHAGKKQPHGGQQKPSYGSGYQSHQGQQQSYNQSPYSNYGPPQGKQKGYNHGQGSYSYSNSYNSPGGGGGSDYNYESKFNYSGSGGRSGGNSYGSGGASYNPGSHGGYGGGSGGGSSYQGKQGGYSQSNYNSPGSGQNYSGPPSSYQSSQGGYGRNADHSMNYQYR
UniProt P50851, sequence (P50851 whole entry, looked up): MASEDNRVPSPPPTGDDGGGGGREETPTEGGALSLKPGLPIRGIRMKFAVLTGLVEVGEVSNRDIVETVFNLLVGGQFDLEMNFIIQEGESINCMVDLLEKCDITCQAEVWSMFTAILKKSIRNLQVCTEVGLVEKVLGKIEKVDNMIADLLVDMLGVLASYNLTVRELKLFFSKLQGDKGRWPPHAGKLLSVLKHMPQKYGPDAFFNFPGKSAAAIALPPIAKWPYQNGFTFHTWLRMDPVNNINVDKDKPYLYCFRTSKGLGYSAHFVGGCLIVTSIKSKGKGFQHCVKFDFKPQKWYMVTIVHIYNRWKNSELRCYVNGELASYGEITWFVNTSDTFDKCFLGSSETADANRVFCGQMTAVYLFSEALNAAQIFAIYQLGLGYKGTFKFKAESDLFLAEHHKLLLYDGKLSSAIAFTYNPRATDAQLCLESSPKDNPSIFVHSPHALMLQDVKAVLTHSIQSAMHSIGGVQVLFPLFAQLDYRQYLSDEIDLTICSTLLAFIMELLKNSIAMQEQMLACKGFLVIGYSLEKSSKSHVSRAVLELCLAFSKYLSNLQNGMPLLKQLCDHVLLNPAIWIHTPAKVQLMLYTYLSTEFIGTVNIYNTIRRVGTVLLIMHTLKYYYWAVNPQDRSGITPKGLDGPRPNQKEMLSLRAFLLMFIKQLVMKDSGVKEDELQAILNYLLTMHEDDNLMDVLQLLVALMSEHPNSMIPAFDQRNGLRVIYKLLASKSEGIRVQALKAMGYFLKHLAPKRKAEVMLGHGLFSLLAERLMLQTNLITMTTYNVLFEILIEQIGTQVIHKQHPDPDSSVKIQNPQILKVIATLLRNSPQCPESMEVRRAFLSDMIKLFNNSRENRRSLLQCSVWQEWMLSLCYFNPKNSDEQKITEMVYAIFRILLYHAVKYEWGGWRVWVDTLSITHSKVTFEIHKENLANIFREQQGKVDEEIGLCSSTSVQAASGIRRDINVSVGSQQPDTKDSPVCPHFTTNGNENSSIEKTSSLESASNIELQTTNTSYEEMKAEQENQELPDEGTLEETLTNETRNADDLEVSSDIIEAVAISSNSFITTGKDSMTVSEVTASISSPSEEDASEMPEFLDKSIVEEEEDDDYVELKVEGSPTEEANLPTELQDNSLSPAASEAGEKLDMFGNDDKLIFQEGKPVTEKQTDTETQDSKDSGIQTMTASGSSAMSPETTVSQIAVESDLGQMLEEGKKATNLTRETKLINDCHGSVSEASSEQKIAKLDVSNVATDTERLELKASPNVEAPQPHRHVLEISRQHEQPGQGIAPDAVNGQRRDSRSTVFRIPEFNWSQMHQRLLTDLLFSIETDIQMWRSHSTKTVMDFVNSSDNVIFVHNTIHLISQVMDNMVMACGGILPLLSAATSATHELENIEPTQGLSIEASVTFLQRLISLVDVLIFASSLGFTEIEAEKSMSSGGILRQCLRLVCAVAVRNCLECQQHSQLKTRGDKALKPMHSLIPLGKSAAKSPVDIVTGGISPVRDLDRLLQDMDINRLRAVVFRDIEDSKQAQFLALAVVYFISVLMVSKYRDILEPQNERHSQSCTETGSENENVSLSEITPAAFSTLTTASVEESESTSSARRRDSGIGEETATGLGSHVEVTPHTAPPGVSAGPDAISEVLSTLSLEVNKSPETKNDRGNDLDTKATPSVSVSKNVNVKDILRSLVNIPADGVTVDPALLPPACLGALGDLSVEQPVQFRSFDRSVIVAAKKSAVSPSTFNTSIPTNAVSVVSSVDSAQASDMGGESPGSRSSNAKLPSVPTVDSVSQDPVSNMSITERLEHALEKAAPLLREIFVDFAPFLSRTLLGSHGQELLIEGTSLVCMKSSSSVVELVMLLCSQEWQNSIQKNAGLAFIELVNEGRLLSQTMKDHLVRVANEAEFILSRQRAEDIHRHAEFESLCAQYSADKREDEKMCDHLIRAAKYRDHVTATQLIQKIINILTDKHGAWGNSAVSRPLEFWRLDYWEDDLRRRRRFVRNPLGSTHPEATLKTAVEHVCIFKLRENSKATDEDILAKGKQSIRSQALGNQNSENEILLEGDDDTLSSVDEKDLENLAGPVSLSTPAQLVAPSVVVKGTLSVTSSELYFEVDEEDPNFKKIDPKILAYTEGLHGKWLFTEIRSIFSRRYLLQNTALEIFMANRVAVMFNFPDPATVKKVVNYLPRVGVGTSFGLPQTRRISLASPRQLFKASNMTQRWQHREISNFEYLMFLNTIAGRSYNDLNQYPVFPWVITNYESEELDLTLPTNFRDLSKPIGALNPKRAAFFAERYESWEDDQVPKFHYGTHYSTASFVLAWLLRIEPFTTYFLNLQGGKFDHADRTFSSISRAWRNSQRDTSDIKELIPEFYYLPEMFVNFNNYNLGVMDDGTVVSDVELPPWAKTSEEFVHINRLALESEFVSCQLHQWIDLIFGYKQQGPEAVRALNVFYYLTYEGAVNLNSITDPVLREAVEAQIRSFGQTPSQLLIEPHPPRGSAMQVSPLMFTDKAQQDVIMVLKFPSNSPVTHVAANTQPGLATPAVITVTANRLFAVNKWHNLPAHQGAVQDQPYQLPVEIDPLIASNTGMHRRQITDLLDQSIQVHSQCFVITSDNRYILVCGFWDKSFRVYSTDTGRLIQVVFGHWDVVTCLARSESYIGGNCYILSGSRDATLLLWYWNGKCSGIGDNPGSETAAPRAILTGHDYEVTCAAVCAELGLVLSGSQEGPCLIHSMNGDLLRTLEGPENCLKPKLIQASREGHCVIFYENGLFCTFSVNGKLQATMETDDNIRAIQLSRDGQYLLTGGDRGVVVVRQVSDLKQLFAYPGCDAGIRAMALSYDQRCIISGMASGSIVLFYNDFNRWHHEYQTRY
UniProt Q9UHB6, sequence (Q9UHB6 whole entry, looked up): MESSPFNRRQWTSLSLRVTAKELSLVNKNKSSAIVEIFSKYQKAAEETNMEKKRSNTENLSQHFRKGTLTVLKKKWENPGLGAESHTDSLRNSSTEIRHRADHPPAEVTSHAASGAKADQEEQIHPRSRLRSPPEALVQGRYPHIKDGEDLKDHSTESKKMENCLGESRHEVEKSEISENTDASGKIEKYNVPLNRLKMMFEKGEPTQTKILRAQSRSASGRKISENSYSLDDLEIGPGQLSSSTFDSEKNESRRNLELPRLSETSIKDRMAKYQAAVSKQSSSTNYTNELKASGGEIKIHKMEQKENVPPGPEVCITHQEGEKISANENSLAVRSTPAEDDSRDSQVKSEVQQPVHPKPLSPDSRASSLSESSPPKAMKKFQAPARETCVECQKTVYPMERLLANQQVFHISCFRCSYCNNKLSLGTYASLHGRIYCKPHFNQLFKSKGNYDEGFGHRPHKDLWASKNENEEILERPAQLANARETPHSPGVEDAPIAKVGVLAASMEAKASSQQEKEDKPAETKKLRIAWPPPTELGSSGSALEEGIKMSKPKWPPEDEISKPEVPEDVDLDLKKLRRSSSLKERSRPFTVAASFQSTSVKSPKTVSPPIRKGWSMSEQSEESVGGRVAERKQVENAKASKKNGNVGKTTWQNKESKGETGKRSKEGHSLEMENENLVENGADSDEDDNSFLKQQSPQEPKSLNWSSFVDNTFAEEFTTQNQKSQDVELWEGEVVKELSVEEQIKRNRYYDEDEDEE
UniProt Q08334, sequence (Q08334 whole entry, looked up): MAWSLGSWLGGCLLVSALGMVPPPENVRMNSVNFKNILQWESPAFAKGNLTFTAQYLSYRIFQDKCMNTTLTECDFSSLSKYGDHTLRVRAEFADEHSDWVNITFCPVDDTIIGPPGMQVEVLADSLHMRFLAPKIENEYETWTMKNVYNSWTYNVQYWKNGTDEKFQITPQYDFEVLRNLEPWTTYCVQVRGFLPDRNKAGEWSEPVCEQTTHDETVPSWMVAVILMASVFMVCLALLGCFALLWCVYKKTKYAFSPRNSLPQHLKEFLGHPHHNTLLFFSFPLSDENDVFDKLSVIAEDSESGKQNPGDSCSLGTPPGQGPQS
UniProt O95372, sequence (O95372 whole entry, looked up): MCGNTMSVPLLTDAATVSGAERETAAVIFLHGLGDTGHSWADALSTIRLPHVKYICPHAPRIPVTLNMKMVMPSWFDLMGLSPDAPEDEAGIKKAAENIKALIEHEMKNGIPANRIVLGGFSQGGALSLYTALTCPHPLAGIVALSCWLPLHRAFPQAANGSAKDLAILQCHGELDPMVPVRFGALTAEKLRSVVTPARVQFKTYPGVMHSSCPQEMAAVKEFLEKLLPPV

log2 fold change, inactive:
MAP4K5 (UniProt Q9Y4K4) -0.065
LBR (UniProt Q14739) -0.174
MAPKAPK5 (UniProt Q8IW41) -0.03
ME2 (UniProt P23368) 0.008
MFGE8 (UniProt Q08431) 0.065
IMMT isoform 4 (UniProt Q16891) -0.011
KDM3B (UniProt Q7LBC6) -0.027
LAMP2 (UniProt P13473) 0.023
LYPLA2 (UniProt O95372) 0.053
KIF21A isoform 4 (UniProt Q7Z4S6) 0.018
LRBA (UniProt P50851) -0.002
ILF3 (UniProt Q12906) -0.086
MAST4 (UniProt O15021) -0.052
MARK2 (UniProt E9PC69) 0.029
KCT2 (UniProt Q8NC54) 0.022
ILKAP (UniProt Q9H0C8) -0.012
MCU (UniProt Q8NE86) 0.031
MELK (UniProt Q14680) 0.025
MAP2K1 (UniProt Q02750) -0.026
LTN1 isoform 3 (UniProt O94822) -0.001
MIA2 (UniProt Q96PC5) -0.012
KTN1 (UniProt Q86UP2) -0.043
LEO1 (UniProt Q8WVC0) -0.094
LIMA1 isoform 4 (UniProt Q9UHB6) -0.119
LUC7L2 (UniProt Q9Y383) 0
IL10RB (UniProt Q08334) 0.027
LMBRD1 (UniProt Q9NUN5) -0.03
MAP3K20 (UniProt Q9NYL2) -0.007
LTV1 (UniProt Q96GA3) 0.09
MFSD12 isoform 3 (UniProt Q6NUT3) -0.089
ILF3 isoform 7 (UniProt Q12906) -0.034
LARP4B (UniProt Q92615) 0.063
LDLR (UniProt P01130) -0.008
